ELG1 DNA repair: inhibitors of ELG1-dependent DNA repair in HEK293T cells | HEK293T ELG1-luciferase reporter, luminescence, 16 h; DNA damage induced by 5-fluorouridine | Potency, µM (highest dose often 46.1 µM), inactives show top-dose activity change, negative = inhibition, hits mostly inhibitors | hit rate 2.3% among 330,000 | AID 504467; further: on the % scale 0 is the no-effect control and ±100 the full control effect; nearly all actives have a fitted effect of over 55% in size
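HEK293T cells expressing luciferase-tagged ELG1 (2,000/well) received 5-Fluorouridine plus compound or DMSO for 16 hr at 37 °C. Luciferase was read by ONE-Glo luminescence after 30 min at room temperature.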
ELG1 genotox: genotoxicity induction in ELG1-luciferase HEK293T cells; Potency, µM (doses to about 46 µM), inactives show at the highest dose activity change, positive = activation, usual class: activators; hit rate 1.3% among 330,000; AID 504466; HEK293T ELG1-luciferase reporter, luminescence, 16 h; further: % of control where 0% means no effect; nearly all actives have a fitted effect of over 60% in size
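Quantitative HTS format in 1536-well plates. HEK293T ELG1-luciferase reporter cells receive test compound and are incubated 16 hr at 37 °C, 5% CO2; ONE-Glo added, 30 min room temperature, then luminescence read.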
NPC1 prom act: activates the NPC1 promoter | hit rate 2.4% among 320,000 | Potency, µM (highest dose often 9.22 µM), without a hit: top-dose activation, most hits filed as activators | AID 485313 | Huh7 NPC1 promoter luciferase reporter, 24 h; further: % of control where 0% means no effect; nearly all actives have a fitted effect of over 60% in size
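Compounds in DMSO were transferred onto Huh7 NPC1-luciferase reporter cells pre-incubated 2 h; after 24 h at 37 °C, Amplite reagent was dispensed and luminescence recorded 10 min later.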
SMN2 splice enh: increases expression of the SMN2 splice variant; AID 1458; HEK293 SMN2-luciferase splicing reporter, luminescence, 30-36 h; Potency, µM (doses to about 46.1 µM), without a hit: top-dose activity change, positive = activation, hits mostly activators; hit rate 2.8% among 210,000; further: % of control where 0% means no effect; nearly all actives have a fitted effect of over 55% in size
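HEK293 cells carry an SMN2 minigene-luciferase reporter in which exon 7 inclusion puts luciferase in frame. Cells were seeded at 2000 cells/well, attached for 10-12 hours, then exposed to compounds for 30-36 hours at 37C before ONE-Glo luminescence.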
FLuc counter: firefly luciferase modulation, counter-screen for miR-21 project | P08659 | AID 588342 | Potency, µM (highest dose often 57.5 µM), inactives show at the top dose activity change, negative = inhibition, hits mostly inhibitors | purified FLuc, Km substrates, luminescence inhibition | hit rate 6.9% among 360,000;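 further: plate controls were vehicle for no effect and reference inhibitor for full effect; nearly all actives have a fitted effect of over 55% in size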
Target sequence (P08659 whole entry, looked up): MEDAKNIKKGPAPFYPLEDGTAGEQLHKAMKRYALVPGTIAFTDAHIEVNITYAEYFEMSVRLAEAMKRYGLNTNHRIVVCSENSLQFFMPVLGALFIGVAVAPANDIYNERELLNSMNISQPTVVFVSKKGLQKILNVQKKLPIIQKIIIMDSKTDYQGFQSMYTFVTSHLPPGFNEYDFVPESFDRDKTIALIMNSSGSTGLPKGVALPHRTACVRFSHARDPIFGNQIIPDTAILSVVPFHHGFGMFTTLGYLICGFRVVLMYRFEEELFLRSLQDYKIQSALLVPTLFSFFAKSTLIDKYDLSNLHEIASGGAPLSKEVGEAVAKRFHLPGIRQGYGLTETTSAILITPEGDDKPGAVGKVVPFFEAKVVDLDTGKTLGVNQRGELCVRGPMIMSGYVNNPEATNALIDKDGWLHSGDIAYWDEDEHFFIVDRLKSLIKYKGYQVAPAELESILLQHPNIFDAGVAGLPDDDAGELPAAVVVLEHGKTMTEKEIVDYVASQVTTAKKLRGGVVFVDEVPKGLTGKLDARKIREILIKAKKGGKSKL
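Purified P. pyralis luciferase (10nM final) with 10uM D-luciferin and 10uM ATP (Km levels) in 50mM Tris acetate pH 7.5, 10mM Mg acetate, 0.01% Tween-20, 0.05% BSA; qHTS 6-point titration, ~60 µM downward; luminescence read.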
Rab9 promoter act: activates the Rab9 promoter. Huh7 Rab9 promoter-luciferase reporter, luminescence, 24 h. Potency, µM (top dose mostly 9.22 µM), for inactives: top-dose activation, negative = inhibition, hits mostly activators. hit rate 2.8% among 320,000. AID 485297; further: % of control where 0% means no effect; nearly all actives have a fitted effect of over 60% in size
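Huh7 cells stably carrying Rab9 promoter–luciferase reporter, plated 1500 cells/well, compound added after 2 h and incubated 24 h at 37 °C; luciferase luminescence then read after 10 min with detection reagent.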
Starred values were filed as active, the others as inactive; u = inconclusive; x = no result shown; [ ] = remark or other dose. Compounds with a hit are over-represented: about 9.2% of the library has one in this group of screens. The call rests on the fitted dose curve; in most records, active means well fitted curve in the direction sought with a large enough effect; inconclusive means small, poorly fitted or top-dose-only effect, or another doubt; inactive means no such curve, though single readings can be large; an effect the other way counts as inactive or inconclusive. Potency means the concentration at half of the fitted maximal effect.

SMILES	ELG1 DNA repair	ELG1 genotox	NPC1 prom act	SMN2 splice enh	FLuc counter	Rab9 promoter act
COC(=O)c1c(-c2ccc(OC)cc2)sc2cc3c(cc12)OCO3	u	u	u	x	9.5µM*	1%
Cc1cccn2c(/C=N/OCc3cccc(F)c3)c(-c3ccc(Cl)cc3)nc12	-13%	-4%	-2%	-19%	-2%	-3%
CCCN1C(=O)S/C(=C/c2ccc(N3CCOCC3)o2)C1=O	u	u	25%	x	u	u
CCCCn1c(N)c(N(CC(C)C)C(=O)CCNC(=O)c2ccc([N+](=O)[O-])cc2)c(=O)[nH]c1=O	11%	-3%	-1%	x	0%	2%
Cc1ccccc1CSCC(=O)NNC(=S)NCC1CCCO1 (centres undefined)	u	-6%	-6%	x	1%	-2%
COc1ccc(/C=C/c2ccc3c(Br)ccc(O)c3n2)cc1	u	u	u	x	5.4µM*	u
CC(C)c1cc(-c2nc(-c3ccccc3)no2)n[nH]1	x	x	x	x	1.7µM*	x
COC(CN(C)C(=O)c1ccc2c(c1)NC(=O)c1ccccc1S2)OC	-2%	-4%	0%	x	-1%	9%
COc1cc(C)c(NC(=S)Nc2ccc(C)c(Cl)c2)cc1OC	0%	-1%	-2%	-13%	5%	0%
Cc1ccccc1C(=O)Nc1nnc(SCC(=O)NCc2ccco2)s1	u	2.9µM*	1.8µM*	x	1.7µM*	1.8µM*
O=C1OC2(CCCCC2)CC2=C1C1O[C@](CCCCN3C(=O)c4ccccc4C3=O)(Cc3ccccc31)O2	x	x	-4%[1.84 µM]	x	2%[11.5 µM]	-9%[1.84 µM]
COc1cccc(NC(=O)c2ccccc2Oc2ccccc2)c1	4%	-5%	0%	x	-1%	7%
O=C(c1ccc(Cl)c(S(=O)(=O)N2CCOCC2)c1)N(Cc1ccco1)Cc1cccs1	u	-10%	-2%	x	-1%	5%
Cc1cnc(NC(=O)CC2CCCC2)s1	u	u	u	18µM*	u	u
Cc1ccc(C(=O)CC(c2cccs2)S(=O)(=O)c2ccc(C)cc2)cc1 (centres undefined)	u	u	28%	22%	1.3µM*	u
CCOc1ccc(C(=O)Nc2nnc(SCC(=O)NCC3CCCO3)s2)cc1 (centres undefined)	u	u	0.1µM*	x	0.3µM*	u
Cc1cc(/C=C(/C#N)c2nc3ccccc3[nH]2)c(C)n1-c1cc(C(=O)O)cc(C(=O)O)c1	-7%	-2%	-1%	-5%	17µM*	-12%
Fc1cccc(/C=N/Nc2ccccn2)c1	u	u	3.2µM*	u	12µM*	3.2µM*
CCc1cc2c(SCC(=O)c3cccs3)ncnc2s1	u	23µM*	22%	u	-12%	7%
COc1ccc(C(=O)N[C@H](C(=O)Nc2nc3ccccc3[nH]2)C(C)C)cc1	u	12µM*	15%	10µM*	6.7µM*	-5%
Cc1ccc(Cl)cc1N1CCN(C(=O)c2ccccc2SCC(=O)N2CCCC2)CC1	-23%	-3%	-1%	x	0%	-10%
CS(=O)(=O)N1CCN(c2ccc(NC(=O)c3cccnc3Cl)cc2)CC1	20%	7%	3%	20%	-9%	u
Cc1cc(NC(=O)c2ccc(C)c([N+](=O)[O-])c2)no1	u	4%	10%	x	-4%	2%
CC(=O)Nc1ccc2oc(-c3ccccc3)nc2c1	u	u	1.3µM*	10µM*	7.6µM*	2.5µM*
COc1ccc(N2CCN(C(=O)CCNC(=O)Cn3ccc4ccccc4c3=O)CC2)cc1	-15%	0%	1%	-28%	-3%	-6%
SMILES	ELG1 DNA repair	ELG1 genotox	NPC1 prom act	SMN2 splice enh	FLuc counter	Rab9 promoter act
CC1=NN(CCC#N)C(=O)/C1=C/c1ccc(N(C)C)cc1	10%	5%	1%	0%	19µM*	3%
COc1ccc(NC(=O)C(C)NS(=O)(=O)c2ccccc2)cc1Cl (centres undefined)	6%	0%	-4%	-9%	-3%	0%
CC1=C(c2ccc(C)cc2)S(=O)(=O)N(Cc2ccc(C(=O)NCc3ccccc3F)cc2)C1=O	x	x	x	x	-6%	x
COc1ccc2[nH]c(=O)c(CN(Cc3ccccc3OC)Cc3nnnn3CC3CCCO3)cc2c1 (centres undefined)	16µM*	-8%	8%	0%	-2%	6%
COc1ccccc1NC(=O)CSc1nnc(Cc2ccccc2)o1	x	x	x	-3%	0%	x
Cc1sc2nc(C(C)C)nc(SCC(=O)N3CCN(C(=O)c4ccco4)CC3)c2c1C	18µM*	-8%	-3%	-25%	-3%	0%
COc1ccc(S(=O)(=O)c2cnc3ccc(OC)cc3c2N2CCC3(CC2)OCCO3)cc1	23µM*	-4%	0%	-17%	0%	-6%
COCCCNc1nc2c(-c3ccc(Cl)cc3)nnn2c2ccccc12	16%	-1%	-3%	-5%	-1%	-7%
COc1ccccc1NC(=O)C1=C(C)NC(SCC(=O)c2ccc(C)cc2)=C(C#N)C1c1ccco1 (centres undefined)	16µM*	1%	-5%	3%	9%	-5%
Cc1cc(Nc2ccc(Br)cc2)nc(-c2ccccc2O)n1	5%	3%	-4%	x	u	10%
CCN(CC)C(=O)c1cc(-c2ccc3c(c2)OCO3)on1	u	u	4µM*	x	9.5µM*	3.5µM*
CCOC(=O)CC(=O)CSc1nc2ccc(C)cc2cc1C#N	u	16µM*	2%	25µM*	-21%[2.3 µM]	1%
CCCCCCCCC[n+]1cccc2c3ccccc3ccc21	u	-10%	-49%	-69%	5%	-42%
CCN(CC)c1ccc(NC(=O)c2ccco2)c(C)c1	u	u	10%	-5%	-19%	1%
Cc1cc(Cl)ccc1NC(=S)Nc1ccccn1	u	6%	u	u	-16%	u
COc1ccc2c(c1OC)C(=O)N(c1cccc(NC(C)=O)c1)C2	u	u	14%	x	11µM*	21%
CN(C)c1ccc(-c2cc(O)c3ncccc3c2)cc1	u	16µM*	-7%	x	15µM*	-2%
Cc1ccc(NC(=O)C2COc3ccccc3O2)cc1C (centres undefined)	u	u	2.5µM*	x	19µM*	u
Cc1cccc(Nc2ccccc2C(=O)O)c1C	4%	1%	2%	-11%	u	1%
COCCn1c(SCC(=O)NC(=O)NCc2ccccc2)nc2ccccc2c1=O	-5%	-2%	-1%	x	-1%	-3%
CSCCC(Nc1ncnc2ccc(Br)cc12)C(=O)O (centres undefined)	0%	0%	0%	6%	1%	0%

Source: PubChem BioAssay (National Center for Advancing Translational Sciences (NCATS))
